Screening data: PubChem, National Center for Advancing Translational Sciences (NCATS)
TDP-43 yeast inh – inhibitors of TDP-43 toxicity in yeast; Potency, µM (top dose mostly 46.1 µM), for inactives: at the top dose growth rescue (activation), hits mostly activators; TDP-43 expressing yeast growth rescue, BacTiter-Glo, 24 h; hit rate 1.8% among 410,000; note: % of control where 0% means no effect; nearly all actives have a fitted effect of over 50% in size
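Growth rescue of TDP-43-toxic yeast measured as ATP luminescence (BacTiter-Glo). Cells grown to mid-log in raffinose, induced in galactose at OD600=0.02, exposed to compound 24 hr at 30 deg C.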
FUS suppressor – rescues growth of FUS-expressing yeast | S. cerevisiae FUS-expressing, growth rescue, OD600, 24 h | Potency, µM (doses to about 76.6 µM), actives largely listed as activators | hit rate 0.24% among 390,000 | AID 1347120;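 note: plate controls were DMSO vehicle for no effect and reference control for full effect; nearly all actives have a fitted effect of over 55% in size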
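FUS-expressing yeast, raffinose-pregrown, induced in 2% galactose minimal medium at OD 0.005; compounds in a dilution series, 24hr at 30C. Growth restoration read as absorbance at 600 nm. CP55940 positive control, DMSO negative.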
Abeta yeast res – A-beta toxicity reversal in yeast | Potency, µM (highest dose often 46.1 µM), actives largely listed as activators | yeast expressing A-beta42, growth rescue, OD600, 48 h; response scale: 0% DMSO, 100% iron-clioquinol control | hit rate 0.063% among 410,000; note: nearly all actives have a fitted effect of over 55% in size
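Yeast growth medium received pinned compounds, then yeast cells expressing toxic A-beta were added; plates incubated at 30 C for 48 hr. Growth read as absorbance at 600 nm, normalized to DMSO and equimolar FeCl3 plus clioquinol controls.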
Mito fusion act – blocks mitochondrial division or promotes mitochondrial fusion. S. cerevisiae fusion-defective mutant growth rescue, CellTiterGlo 48 h. Potency, µM (doses to about 46.1 µM), inactives show at the top dose growth rescue (activation), usual class: activators. AID 485298. hit rate 0.23% among 320,000; note: % of control where 0% means no effect; nearly all actives have a fitted effect of over 45% in size
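Yeast fusion mutant, YPEG (non-fermentable carbon), compound, 48 h at 37C non-permissive; CellTiterGlo added, 10 min RT, luminescence read. Rescued growth = division inhibition.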
aSyn yeast inh – alpha-synuclein toxicity inhibition in yeast; hit rate 0.14% among 370,000; Potency, µM (highest dose often 46.1 µM), for the others: at the highest dose growth rescue (activation), most hits filed as activators; Yeast expressing alpha-synuclein, growth rescue, BacTiter-Glo, 24 h; note: % of control where 0% means no effect; nearly all actives have a fitted effect of over 65% in size
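Readout is rescue of growth in alpha-synuclein-expressing yeast, so inhibitors of toxicity appear as activators. Growth after 24 hr at 30 deg C in galactose medium is quantified by luminescence.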
* = called active by the depositor; [ ] = dose if it differs, or a comment. In the library only some 2.2% were active in any assay of this set; here they are far more common. Calls come from the whole dose curve; as a rule, active = well fitted curve in the direction sought with a large enough effect; inconclusive = small, poorly fitted or top-dose-only effect, or another doubt; inactive = no such curve, though single readings can be large; an effect the other way counts as inactive or inconclusive. Potency is the fitted concentration of half-maximal effect.

`COc1cccc2c1C(=O)c1c(O)c3c(c(O)c1C2=O)C[C@](O)(C(C)=O)C[C@H]3O[C@@H]1C[C@@H](N)[C@@H](O)[C@@H](C)O1` gave TDP-43 yeast inh -12.7%, FUS suppressor inactive, Abeta yeast res inactive, Mito fusion act -17.2% and aSyn yeast inh 11.2µM*.
`O=C(O)c1ccccc1C(=O)NCCc1c(C(=O)O)[nH]c2ccc(Cl)cc12` gave TDP-43 yeast inh -16.1%, FUS suppressor inactive, Abeta yeast res inactive, Mito fusion act 0.1% and aSyn yeast inh 0.5%.
For COC(=O)C=CSC(=S)C1CCCC1=N (configuration not stated) the results were TDP-43 yeast inh inconclusive, FUS suppressor inactive, Abeta yeast res inactive and aSyn yeast inh -2.7%.
`NC[C@@H]1O[C@H](C23CC4CC(CC(C4)C2)C3)Cc2c1ccc(O)c2O` gave TDP-43 yeast inh -27.3%, FUS suppressor inactive, Abeta yeast res inactive, Mito fusion act inconclusive and aSyn yeast inh -0.2%.
Screening O=C(N/N=C/c1cc([N+](=O)[O-])cc(Br)c1O)C12CC3CCC(CC(C3)C1)C2 returned TDP-43 yeast inh 4.47µM*, FUS suppressor inactive, Abeta yeast res inactive, Mito fusion act 0.3% and aSyn yeast inh -0.3%.
Cc1ccc(-c2noc(CNC(=O)c3ccccc3)n2)cc1 was read as TDP-43 yeast inh -1.4%, FUS suppressor inactive and Abeta yeast res inactive.
Screening CC(C)N(C(=O)[C@H]1C[C@H](CC(=O)NCc2ccco2)C(=O)N2CCc3c([nH]c4ccc(Cl)cc34)[C@]12C)C(C)C returned TDP-43 yeast inh 35.5µM*, FUS suppressor inconclusive, Abeta yeast res inactive and aSyn yeast inh 21.5%.
CCOC(=O)Cn1nc(/C=C/c2ccc(C(C)C)cc2)ccc1=O was read as TDP-43 yeast inh 20µM*, FUS suppressor inconclusive, Abeta yeast res inactive, Mito fusion act -4.5% and aSyn yeast inh 17.6%.
Screening OC[C@@H]1[C@@H](c2ccc(F)cc2)C(c2ccccc2)=NN1c1ccccc1 returned TDP-43 yeast inh -78.8%, FUS suppressor inactive, Abeta yeast res inactive and aSyn yeast inh -50.4%.
`Cc1ccccc1C(=O)c1c[nH]c(C(=O)N2CCN(c3ccccc3F)CC2)c1` gave TDP-43 yeast inh 25.1µM*, FUS suppressor inactive, Abeta yeast res inactive, Mito fusion act 3.2% and aSyn yeast inh 9.9%.
O=C(O)CC1(CC(=O)N2CCOCC2)CCCC1 was read as TDP-43 yeast inh -2.1%, FUS suppressor inactive, Abeta yeast res inactive, Mito fusion act -5.5% and aSyn yeast inh -2.4%.
`Cn1nc(C(=O)Nc2cc(Cl)ccc2N2CCCC2)c2ccccc2c1=O` gave TDP-43 yeast inh 9.6%, Abeta yeast res inactive, Mito fusion act inconclusive and aSyn yeast inh 0.9%.
CC(C)(C)c1ccc(C(=O)NCC(c2cccs2)S(=O)(=O)c2ccc(F)cc2)cc1 (configuration not stated) was read as TDP-43 yeast inh inconclusive, FUS suppressor 35.5µM* and Abeta yeast res inactive.
`CC1(c2cc([N+](=O)[O-])cc([N+](=O)[O-])c2)CC(C)(C)N(C(=O)c2ccccc2)c2ccccc21` (configuration not stated) gave TDP-43 yeast inh 25.1µM*, FUS suppressor inactive, Abeta yeast res inactive, Mito fusion act -5.1% and aSyn yeast inh -15.4%.
Screening COc1cccc(NC(=O)c2ccc(N3C(=O)C4CC=CCC4C3=O)cc2)c1 (configuration not stated) returned TDP-43 yeast inh -4.9%, FUS suppressor inactive, Abeta yeast res inactive and aSyn yeast inh 1.5%.
`COc1ccc2[nH]cc(/C=C/c3cc[n+](C)cc3)c2c1` gave TDP-43 yeast inh -7.0%, FUS suppressor inactive, Abeta yeast res inactive, Mito fusion act -3.4% and aSyn yeast inh 2.3%.
For CC(/C=C/c1ccco1)=N/NC(=O)c1ccccc1Cl the results were TDP-43 yeast inh -7.3%, FUS suppressor inconclusive, Abeta yeast res inactive, Mito fusion act -0.3% and aSyn yeast inh 3.8%.
`Cc1ccc(Nc2ncnc3onc(C)c23)cc1Cl` gave TDP-43 yeast inh 35.5µM*, FUS suppressor inactive and Abeta yeast res inactive.
Screening COC(=O)[C@@]1(Cc2ccc(F)cc2)[C@H]2c3cc(C(=O)N4CCCC4)n(Cc4ccccc4)c3C[C@H]2CN1C(=O)c1ccccc1 returned TDP-43 yeast inh 0.0%, FUS suppressor inconclusive, Abeta yeast res inactive and aSyn yeast inh 18.7%.
Screening Cc1cc(OCC(O)CN2CCc3ccccc3C2)ccc1Cl (configuration not stated) returned TDP-43 yeast inh -11.9%, FUS suppressor inactive, Abeta yeast res inactive, Mito fusion act -7.1% and aSyn yeast inh 5.7%.
Screening Fc1ccc2[nH]c3c(Cl)ncnc3c2c1 returned TDP-43 yeast inh inconclusive, FUS suppressor inactive, Abeta yeast res inactive, Mito fusion act -19.1% and aSyn yeast inh 10.5%.
For Cn1cc(C2(C)CCOc3ccccc32)c2ccccc21 (configuration not stated) the results were FUS suppressor inactive.
`N#CCC(=O)Nc1nc(-c2ccc3c(c2)OCCO3)cs1` gave TDP-43 yeast inh -1.2%, FUS suppressor inactive, Abeta yeast res inactive, Mito fusion act 3.3% and aSyn yeast inh 10.3%.
Screening O=C(Nc1ccc(F)c(F)c1)c1cc(S(=O)(=O)NC2CCCC2)ccc1F returned TDP-43 yeast inh 1.7%, FUS suppressor inactive and Abeta yeast res inactive.
Fc1ccc([C@@H]2Nc3ccccc3[C@@H]3C=CC[C@@H]32)cc1 was read as TDP-43 yeast inh 10.6%[9.22 µM], FUS suppressor inactive and Abeta yeast res 12.6µM*.
`COc1ccc(Nc2nc(C)c(-c3ccccc3)s2)cc1` gave TDP-43 yeast inh 12.6µM*, Abeta yeast res inactive, Mito fusion act -1.2% and aSyn yeast inh -18.1%.
CC(=O)c1ccc(NC(=O)c2nc(-c3ccccc3)n(-c3ccccc3Cl)n2)cc1 was read as TDP-43 yeast inh 14.1µM*, FUS suppressor inconclusive and Abeta yeast res inactive.
O=C(Nc1nc(-c2ccccn2)cs1)c1cc(Cl)ccc1[N+](=O)[O-] was read as TDP-43 yeast inh inconclusive, FUS suppressor inactive, Abeta yeast res 12.6µM*, Mito fusion act -6.1% and aSyn yeast inh inconclusive.
For Cc1ccc(S(=O)(=O)N(C)C[C@@H]2Oc3ncc(C#CCC(C)C)cc3C(=O)N([C@H](C)CO)C[C@H]2C)cc1 the results were TDP-43 yeast inh 25.1µM*, FUS suppressor 28.2µM*, Abeta yeast res inactive and aSyn yeast inh 5.8%.
O=C(c1ccc(CS(=O)c2cccc(Cl)c2)o1)N1CCN(C2CCCCC2)CC1 (configuration not stated) was read as TDP-43 yeast inh -4.9%, FUS suppressor inactive, Abeta yeast res inactive, Mito fusion act 0.0% and aSyn yeast inh -2.0%.
Screening CCOc1ccc2nc(SCC(=O)NCc3ccco3)sc2c1 returned TDP-43 yeast inh 14.1µM*, FUS suppressor inactive, Abeta yeast res inactive, Mito fusion act -4.8% and aSyn yeast inh -0.4%.
